Bioassay records (PubChem)
In the library only some 6.9% were active in any assay of this set; here they are far more common.
KB-V1 cytotox = kills drug-selected multidrug resistant KB-V1 cells | KB-V1 MDR cells viability, CellTiter-Glo, 72 h | Potency, µM (titrated, usually from 46.1 µM), actives largely listed as cytotoxic | 400,000 tested, 3.4% active; note: potency is the fitted concentration of half-maximal effect; % is set by controls: 0 for no effect and ±100 for the full control effect; nearly all actives have a fitted effect of over 60% in size
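Potencies derive from concentration-effect curves fitted to normalized luminescence (CellTiter-Glo) of KB-V1 cells treated for 72 h at 37 degrees C in phenol-red-free DMEM containing 10% FBS.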
KB-3-1 cytotox = kills parental KB-3-1 adenocarcinoma cells; 400,000 tested, 1.4% active; Potency, µM (doses to about 46.1 µM), most hits filed as cytotoxic; KB-3-1 viability, CellTiter-Glo ATP luminescence, 72 h; note: potency is the fitted concentration of half-maximal effect; % is set by controls: 0 for no effect and ±100 for the full control effect; nearly all actives have a fitted effect of over 60% in size
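Using CellTiter-Glo luminescence, growth of non-resistant KB-3-1 adenocarcinoma cells is assessed 72 h after pin-tool compound addition at 37 °C. Normalized responses across the concentration series yield fitted curves.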
Giardia killer = Giardia lamblia killing. Giardia lamblia trophozoite viability. activity change, % at 7.66 µM, hits read low. 340,000 tested, 0.15% active; in the data active = activity change below about -80%; inconclusive = between about -30% and that limit;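 note: parasites exposed to compound for two days anaerobically before the ATP read; % is set by controls: 0 for no effect and ±100 for the full control effect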
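Giardia trophozoites, 100 cells per well, were exposed to compounds for 48 hrs at 37 deg C under anaerobic conditions; viability was then read as ATP content by bioluminescence after 15-30 min at room temperature.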
ASM inhibitor = human S-ASM enzyme inhibition; 340,000 tested, 0.006% active; AID 504937; Potency, µM (highest dose often 57.5 µM), for the others: at the highest dose activity change, negative = inhibition, hits mostly inhibitors; placental ASM, HMU-PC fluorogenic substrate, 60 min; note: potency is the fitted concentration of half-maximal effect
Target sequence (P17405 47-631 limits assumed): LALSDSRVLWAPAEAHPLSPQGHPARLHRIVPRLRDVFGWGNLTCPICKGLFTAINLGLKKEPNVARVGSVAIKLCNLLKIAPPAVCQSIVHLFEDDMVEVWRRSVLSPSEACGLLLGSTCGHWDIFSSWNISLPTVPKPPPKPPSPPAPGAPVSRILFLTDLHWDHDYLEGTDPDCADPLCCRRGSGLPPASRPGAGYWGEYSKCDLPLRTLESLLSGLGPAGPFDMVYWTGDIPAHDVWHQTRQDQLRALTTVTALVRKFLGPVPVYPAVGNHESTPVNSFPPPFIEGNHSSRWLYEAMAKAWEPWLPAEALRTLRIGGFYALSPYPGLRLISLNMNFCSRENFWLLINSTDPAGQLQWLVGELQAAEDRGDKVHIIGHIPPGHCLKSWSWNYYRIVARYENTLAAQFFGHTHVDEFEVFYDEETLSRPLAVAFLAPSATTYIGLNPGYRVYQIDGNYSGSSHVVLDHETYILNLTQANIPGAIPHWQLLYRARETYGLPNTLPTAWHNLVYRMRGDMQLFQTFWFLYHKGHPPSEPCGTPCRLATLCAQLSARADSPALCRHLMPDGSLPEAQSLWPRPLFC
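HMU-PC0 cleavage (9 uM final) by human placental ASM, 60 min at 37 °C following 10 min compound exposure at RT; stopped at pH 10, fluorescence Ex 386/Em 447 nm.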
MCF10A rerep = induces DNA re-replication in MCF 10a normal breast cells. MCF 10A DNA re-replication, Hoechst nuclear intensity, 48 h. Potency, µM (top dose mostly 46.1 µM), for inactives: at the top dose activity, positive = re-replication, hits mostly activators. 350,000 tested, 2.9% active. AID 624296; note: potency is the fitted concentration of half-maximal effect; % of control where 0% means no effect; nearly all actives have a fitted effect of over 50% in size
SW480 rereplic = induces DNA re-replication in SW480 colon adenocarcinoma cells. SW480 DNA re-replication, Hoechst DNA content imaging, 48 h. Potency, µM (highest dose often 46.1 µM), inactives show at the top dose re-replication activation, actives largely listed as activators. 340,000 tested, 1.8% active; note: potency is the fitted concentration of half-maximal effect; % of control where 0% means no effect; nearly all actives have a fitted effect of over 55% in size
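Hoechst fluorescence of nuclei (405 nm excitation, 500-530 nm emission) measured by plate-scanning imager after 48 hr compound exposure at 37 C; re-replication scored as increased number of nuclei with elevated intensity.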
An asterisk follows results filed as active; i = inactive; u = inconclusive; x = no result given; ! = not confirmed by another sample; [ ] = remark or other dose. Unless noted, calls come from the whole dose curve; as a rule, active = well fitted curve in the direction sought with a large enough effect; inconclusive = small, poorly fitted or top-dose-only effect, or another doubt; inactive = no such curve, though single readings can be large; an effect the other way counts as inactive or inconclusive.

SMILES | KB-V1 cytotox | KB-3-1 cytotox | Giardia killer | ASM inhibitor | MCF10A rerep | SW480 rereplic
CCCC(C(=O)NCCC(C)C)N(Cc1ccccc1)C(=O)c1snc(C(N)=O)c1N (configuration not stated) | i | i | -16.7 | 299.4% | -1.5% | -44.1%
COc1cccc(NC(=O)Cn2c(=O)n(CCc3ccc(OC)c(OC)c3)c(=O)c3ccccc32)c1 | i | i | x | x | x | x
Nc1nc2nc(-c3cccs3)cc(C(F)(F)F)n2n1 | i | i | 23.1 | i | 20.6µM* | u
COc1cc2c(cc1OC)C1=C(C#N)CCC(=O)N1CC2 | 4.61µM* | 16.4µM* | 5.8 | 2.0% | 1.8% | -6.7%
CCOC(=O)N1CCN(C(=O)COc2ccc(S(=O)(=O)Nc3ccc(OCC)cc3)cc2)CC1 | i | 20.6µM* | -5.5 | -1.0% | 1.6% | 5.1%
O=C(NC(=S)Nc1cc(-c2nc3ccccc3[nH]2)ccc1Cl)c1ccc2c(c1)OCO2 | 7.31µM* | 18.4µM* | 4.8 | 7.7% | 3.26µM* | 5.8µM*
CN(C(=O)CCCN1C(=O)c2ccccc2C1=O)C1CCCCC1 | 11.6µM* | i | -5.5 | 0.4% | 4.2% | -4.9%
O=c1[nH]nc(SCCS(=O)(=O)c2ccc(F)cc2)n1-c1ccc2c(c1)OCCO2 | i | i | -20.0 | 1.5% | u | u
Cc1ccc(C)c(Nc2nc3nonc3nc2N2CCOCC2)c1 | u | i | -8.2 | -1.3% | -1.3% | 0.3%
O=C1OCCN1C(=O)[C@H]1[C@H](c2ccc(F)cc2)C(c2cccc(Cl)c2)=NN1c1ccccc1 | i | i | -16.3 | i | 0.581µM* | 18.4µM*
O=C(CNc1ccc2ccccc2c1)N/N=C/c1ccc(C(=O)O)cc1 | i | i | -1.0 | 2.4% | 4.5% | -1.4%
O=C(CN(C1CCCCC1)S(=O)(=O)c1ccc(F)cc1)NCc1ccncc1 | 8.2µM* | i | -4.8 | 0.1% | -10.5% | -3.7%
COCCn1c(SCC(=O)Nc2cc(Cl)ccc2OC)nc2c([nH]c3ccccc32)c1=O | i | i | x | x | x | x
C=CCNC1=C2C[C@@H](C)C[C@H](OC)[C@H](O)[C@@H](C)/C=C(\C)[C@H](OC(N)=O)[C@@H](OC)/C=C\C=C(/C)C(=O)NC(=CC1=O)C2=O | x | x | x | x | 0.0668µM* | 2.9%
O=C(NCCn1cc(SCc2ccccc2Cl)c2ccccc21)c1cccs1 | u | i | x | x | x | x
COc1ccc(C(c2c(O)ccc3ccccc23)N2CCOCC2)c(OC)c1 (configuration not stated) | i | i | 5.2 | -4.4% | 3.26µM* | u
O=S(=O)(c1ccc(NC(=S)NCCC(c2ccccc2)c2ccccc2)cc1)N1CCOCC1 | u | u | 8.3 | -9.0% | 5.17µM* | u
CC1CCN(S(=O)(=O)c2ccc3ncn(CC(=O)N(C)Cc4ccccc4)c(=O)c3c2)CC1 | i | i | 10.7 | -0.6% | 5.5% | -4.5%
Cc1nc(NC(=O)c2ccco2)sc1C(=O)O | 4.61µM* | 13µM* | -21.1 | -1.7% | 1.0% | -9.3%
Cc1ccc(NC(=O)CSCC(=O)N(C)Cc2ccc(Cl)c(Cl)c2)cc1 | 18.4µM* | i | -14.2 | -12.1% | 2.0% | -5.2%
CN(C)S(=O)(=O)c1cccc(-c2nn(-c3ccccc3)cc2/C=C2\SC(=S)NC2=O)c1 | u | u | -11.9 | -0.9% | u | -1.6%
CCc1ccc(C(=O)Cn2ccsc2=N)cc1 | 18.4µM* | u | u | 0.6% | 11.5% | 6.6%
O=C(c1cc(N2C(=O)C3C4CCC(C4)C3C2=O)ccc1Cl)N1CCN(c2ccccc2)CC1 (configuration not stated) | 3.26µM* | i | -4.1 | 0.0% | -35.6% | u
Cc1cccc(N2CCN(C(=O)c3cc(C)oc3C)CC2C)c1 (configuration not stated) | 14.6µM* | 18.4µM* | -9.3 | 4.7% | u | -11.5%
CN(C)C=Nc1c(I)cc(I)c(CCC(=O)O)c1I | x | x | x | x | 0.1% | -0.8%
SMILES | KB-V1 cytotox | KB-3-1 cytotox | Giardia killer | ASM inhibitor | MCF10A rerep | SW480 rereplic
N=c1c(C(=O)NC2CCCC2)cc2c(=O)n3ccccc3nc2n1C1CCCCC1 | u | i | 8.6 | 330.3% | 2.91µM* | 4.61µM*
COc1ccc(CNc2ncnc3c2[nH]c2ccccc23)cc1 | 13µM* | i | 15.7 | -17.1% | u | 96.9%
N#Cc1c(-c2ccc(Cl)cc2)n(O)c2ccccc12 | 3.66µM* | 7.31µM* | -17.9 | -16.3% | 3.66µM* | 8.2µM*
OC1OC[C@@H](O)[C@H](O)[C@@H]1O (some centres not stated) | x | x | x | x | 2.3% | 3.1%
COc1ccc(CN(C(=O)c2ccc(-c3ccccc3)[nH]2)C(C(=O)NC(C)(C)C)c2ccncc2)cc1 (configuration not stated) | 11.6µM* | u | 5.2 | u | 13.6% | u
Cc1cc(=O)n(C(C)C(=O)N2CCCc3ccccc32)c2c1c(C)nn2-c1ccccc1 (configuration not stated) | i | i | x | x | x | x
CCCCC(=O)Oc1ccccc1C1SCc2cc(C)c(C)cc2CS1 | i | i | 2.5 | -4.0% | 1.8% | -4.9%[9.22 µM]
O=C(NC1CCCN(Cc2ccc(Cl)cc2)C1)c1cnc2ccccn2c1=O (configuration not stated) | x | x | 4.0 | 44.9% | 11.4% | 1.5%
O=C(O)COc1ccc2c(c1)O/C(=C\c1cccs1)C2=O | i | i | 6.3 | 75.6% | u | 16.4µM*
Clc1ccccc1-c1ccc(/C=N/n2cnnc2)o1 | 3.26µM* | 5.8µM* | 6.1 | -2.3% | -3.0% | 2.4%
O=C(CSc1ncn[nH]1)Nc1ccccc1Sc1ccccc1 | 14.6µM* | i | -6.7 | 0.3% | 19.6% | 0.2%
O=C(CCS(=O)(=O)c1ccccc1)N(Cc1cccnc1)c1nc2c(Cl)cccc2s1 | x | x | -25.3 | x | x | x
COc1ccc(CCN2CC(C#N)=C3c4cc(OC)c(OC)cc4CCN3C2)cc1OC | i | i | -12.0 | 3.0% | 22.6% | 3.4%
CCOc1ccc(NC(=O)c2cc3c(n(-c4ccc(OC)cc4)c2=O)CC(C)(C)CC3=O)cc1 | i | i | x | x | x | x
C=C1C(=O)O[C@@H]2[C@H]3O[C@]3(C)CC/C=C(\C)CC[C@@H]12 | i | i | 9.4 | 1.9% | 4.11µM* | -13.4%
Cc1nnc(SCc2cc(=O)[nH]c(/N=C(\N)Nc3ccccc3)n2)s1 | u | u | -16.4 | -0.3% | 18.4µM* | u
Cc1ccccc1OCc1nc(-c2ccc(NC(=O)c3ccc4c(c3)OCO4)cc2)no1 | u | i | -2.6 | -1.3% | 20.6µM* | u
Clc1ccc(-c2csc3ncnc(N4CCc5ccccc5C4)c23)cc1 | 16.4µM* | i | -1.4 | 3.3% | u | -8.7%
Cc1ccc(O)c(C2=Nc3ccccc3N=C(c3cccs3)C2)c1 | 14.6µM* | u | 6.5 | -8.2% | 20.6µM* | 2.7%
Cc1ccc(Cn2c(=O)n(Cc3ccc(Cl)cc3)c(=O)c3cccnc32)cc1 | i | i | x | x | x | x
